# PubChem BioAssay (NCATS)
# Inconclusive results are not listed. Where a call stands in place of a potency, no number is given. Active and inactive are the calls of the source. The call rests on the fitted dose curve; in most records, active means well fitted curve in the direction sought with a large enough effect; inconclusive means small, poorly fitted or top-dose-only effect, or another doubt; inactive means no such curve, though single readings can be large; an effect the other way counts as inactive or inconclusive.
# Experiments:
# [1] = qHTS of pediatric cancer cell lines to identify multiple opportunities for drug repurposing: Primary screen for Rh30 cells (AID 1347107); details: Rh30 rhabdomyosarcoma viability, CellTiter-Glo luminescence, 48 h; series mostly up to 46 µM; further: nearly all actives have a fitted effect of over 75% in size
# Outline: (§1)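 Cells (500-1,000/well) in growth media were settled 5 h at 37 degrees C, then given compounds for 48 h. Viability was read as CellTiter-Glo luminescence. Primary runs used MIPE at 11 points (0.78 nM-46 µM) and NPC at 8 points (0.59 nM-46 µM); follow-ups used 11 points.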
# [2] = qHTS of pediatric cancer cell lines to identify multiple opportunities for drug repurposing: Primary screen for Rh41 cells (AID 1347108); details: Rh41 rhabdomyosarcoma viability, CellTiter-Glo luminescence, 48 h; series mostly up to 46 µM; further: nearly all actives have a fitted effect of over 70% in size; further: potency means the concentration at half of the fitted maximal effect
# Outline: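 Viability was measured as metabolically active cells after 48 hours of treatment, read by CellTiter-Glo luminescence. Compounds were tested at multiple final concentrations, giving concentration-response curves.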
# [3] = qHTS of pediatric cancer cell lines to identify multiple opportunities for drug repurposing: Confirmatory screen for NB1643 cells (AID 1347109); details: NB1643 neuroblastoma cell viability; series mostly up to 45.9 µM; further: nearly all actives have a fitted effect of over 45% in size; further: potency means the concentration at half of the fitted maximal effect
# Outline: as §1
# [4] = qHTS of pediatric cancer cell lines to identify multiple opportunities for drug repurposing: Confirmatory screen for A673 cells (AID 1347110); details: A673 Ewing sarcoma cell viability; series mostly up to 45.9 µM;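 further: potency means the concentration at half of the fitted maximal effect; cells exposed to compound for 48 h before the viability read; nearly all actives have a fitted effect of over 65% in size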
# Outline: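 Concentration-response curves came straight from titrations: 11 points (0.78 nM to 46 µM) for MIPE and several concentrations (0.59 nM to 46 µM) for NPC in primary, 11 points in follow-up. Readout: ATP luminescence at 48 h.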
# [5] = qHTS of pediatric cancer cell lines to identify multiple opportunities for drug repurposing: Confirmatory screen for SK-N-MC cells (AID 1347111); details: SK-N-MC cell viability; series mostly up to 45.9 µM;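 further: potency means the concentration at half of the fitted maximal effect; cells exposed to compound for 48 h before the readout; nearly all actives have a fitted effect of over 70% in size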
# Outline: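 Metabolically active cells were quantified by ATP-dependent luminescence (CellTiter-Glo, 15 min at room temperature) following 48 h treatment. Cells had been plated at 500-1,000 per well and settled for 5 h beforehand.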
# [6] = qHTS of pediatric cancer cell lines to identify multiple opportunities for drug repurposing: Confirmatory screen for BT-12 cells (AID 1347112); details: BT-12 rhabdoid tumor cells, viability; series mostly up to 45.9 µM; further: potency means the concentration at half of the fitted maximal effect; nearly all actives have a fitted effect of over 55% in size
# Outline: as §1
# [7] = qHTS of pediatric cancer cell lines to identify multiple opportunities for drug repurposing: Confirmatory screen for LAN-5 cells (AID 1347113); details: LAN-5 neuroblastoma cell viability; series mostly up to 45.9 µM; further: nearly all actives have a fitted effect of over 65% in size; further: potency means the concentration at half of the fitted maximal effect
# Outline: as §1
# [8] = qHTS of pediatric cancer cell lines to identify multiple opportunities for drug repurposing: Confirmatory screen for BT-37 cells (AID 1347117); details: BT-37 pediatric cancer cells, viability; series mostly up to 45.9 µM; further: potency means the concentration at half of the fitted maximal effect; nearly all actives have a fitted effect of over 55% in size
# Outline: as §1
# [9] = qHTS of pediatric cancer cell lines to identify multiple opportunities for drug repurposing: Confirmatory screen for MG 63 (6-TG R) cells (AID 1347119); details: MG-63 (6-TG resistant) osteosarcoma viability; series mostly up to 45.9 µM; further: potency means the concentration at half of the fitted maximal effect; nearly all actives have a fitted effect of over 55% in size
# Outline: as §1
# [10] = qHTS of pediatric cancer cell lines to identify multiple opportunities for drug repurposing: Confirmatory screen for control Hh wild type fibroblast cells (AID 1347121); details: viability qHTS; series mostly up to 45.9 µM; further: nearly all actives have a fitted effect of over 70% in size; further: potency means the concentration at half of the fitted maximal effect
# Outline: as §1
# [11] = qHTS of pediatric cancer cell lines to identify multiple opportunities for drug repurposing: Confirmatory screen for U-2 OS cells (AID 1347122); details: U-2 OS osteosarcoma cell viability; series mostly up to 45.9 µM; further: potency means the concentration at half of the fitted maximal effect; nearly all actives have a fitted effect of over 65% in size
# Outline: as §1
# [12] = qHTS of pediatric cancer cell lines to identify multiple opportunities for drug repurposing: Confirmatory screen for Rh18 cells (AID 1347125); details: Rh18 rhabdomyosarcoma cells, viability; series mostly up to 45.9 µM; further: nearly all actives have a fitted effect of over 55% in size; further: potency means the concentration at half of the fitted maximal effect
# Outline: as §1
# [13] = qHTS of pediatric cancer cell lines to identify multiple opportunities for drug repurposing: Confirmatory screen for SK-N-SH cells (AID 1347129); details: SK-N-SH neuroblastoma cell viability; series mostly up to 46.1 µM;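 further: cells exposed to compound for 48 h before viability read; nearly all actives have a fitted effect of over 60% in size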; further: potency means the concentration at half of the fitted maximal effect
# Outline: as §1
# [14] = qHTS of pediatric cancer cell lines to identify multiple opportunities for drug repurposing: Confirmatory screen for NB-EBc1 cells (AID 1347115); details: NB-EBc1 neuroblastoma cells, viability (cytotoxicity); series mostly up to 45.9 µM;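 further: cells exposed to compound for 48 h before the viability read; nearly all actives have a fitted effect of over 45% in size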; further: potency means the concentration at half of the fitted maximal effect
# Outline: as §1
# [15] = qHTS of pediatric cancer cell lines to identify multiple opportunities for drug repurposing: Confirmatory screen for SJ-GBM2 cells (AID 1347116); details: SJ-GBM2 glioblastoma cells, viability; series mostly up to 45.9 µM; further: potency means the concentration at half of the fitted maximal effect; nearly all actives have a fitted effect of over 60% in size
# Outline: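 Viability measured as metabolically active cells via CellTiter-Glo luminescence following 48 hours of compound exposure, 11-point dilutions in confirmatory testing. 500-1,000 cells/well plated 5 hours before dosing; controls were DMSO and 2.3 µM bortezomib.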
# [16] = qHTS of pediatric cancer cell lines to identify multiple opportunities for drug repurposing: Confirmatory screen for Rh41 cells (AID 1347123); details: Rh41 rhabdomyosarcoma cells, viability/cytotoxicity qHTS; series mostly up to 45.9 µM;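 further: potency means the concentration at half of the fitted maximal effect; 48 h compound exposure; nearly all actives have a fitted effect of over 60% in size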
# Outline: as §1
# [17] = qHTS of pediatric cancer cell lines to identify multiple opportunities for drug repurposing: Confirmatory screen for Rh30 cells (AID 1347126); details: Rh30 rhabdomyosarcoma cell viability; series mostly up to 45.9 µM
# Outline: as §1
# [18] = qHTS of pediatric cancer cell lines to identify multiple opportunities for drug repurposing: Confirmatory screen for OHS-50 cells (AID 1347128); details: OHS-50 osteosarcoma cells viability; series mostly up to 45.9 µM
# Outline: as §1
# Furin (Homo sapiens) = Furin (Homo sapiens) (UniProt P09958); assay: Furin counterscreen qHTS for Zika virus inhibitors (AID 1347149); details: furin enzymatic counterscreen, fluorogenic substrate; series mostly up to 57.5 µM;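 further: purified recombinant full-length human furin enzyme at 5 nM; fluorescence gain from furin cutting a BOC-RVRR-AMC peptide substrate over 15 min; top concentration of the series differs between compounds; nearly all actives have a fitted effect of over 70% in size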
# Furin (Homo sapiens), sequence (P09958 whole entry, looked up): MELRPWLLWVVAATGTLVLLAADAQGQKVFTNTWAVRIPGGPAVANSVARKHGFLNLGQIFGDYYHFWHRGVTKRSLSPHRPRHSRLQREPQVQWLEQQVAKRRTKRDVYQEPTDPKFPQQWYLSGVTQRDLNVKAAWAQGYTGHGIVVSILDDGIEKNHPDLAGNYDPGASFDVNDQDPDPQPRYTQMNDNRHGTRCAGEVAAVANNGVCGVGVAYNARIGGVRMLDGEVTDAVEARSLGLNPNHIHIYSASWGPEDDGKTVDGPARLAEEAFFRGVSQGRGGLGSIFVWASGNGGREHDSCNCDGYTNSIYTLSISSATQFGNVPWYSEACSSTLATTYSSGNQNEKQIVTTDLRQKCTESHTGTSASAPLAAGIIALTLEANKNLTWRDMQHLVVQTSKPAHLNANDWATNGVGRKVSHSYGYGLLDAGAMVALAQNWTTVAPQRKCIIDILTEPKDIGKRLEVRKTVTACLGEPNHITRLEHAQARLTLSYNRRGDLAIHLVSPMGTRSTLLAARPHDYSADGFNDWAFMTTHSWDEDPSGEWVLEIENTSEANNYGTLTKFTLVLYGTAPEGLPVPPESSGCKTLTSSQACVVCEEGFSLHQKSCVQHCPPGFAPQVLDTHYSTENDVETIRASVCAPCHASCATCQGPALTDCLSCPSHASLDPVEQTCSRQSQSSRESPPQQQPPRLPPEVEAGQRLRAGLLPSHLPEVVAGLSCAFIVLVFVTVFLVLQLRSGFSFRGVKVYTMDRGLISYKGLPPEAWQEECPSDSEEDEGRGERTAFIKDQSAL
# Outline: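 Fluorogenic cleavage of BOC-RVRR-AMC (2 microM final, Km ~15 µM) was monitored (ex 340, em 450 nm) at 37C after 15 min RT preincubation of 5 nM furin with compounds in HEPES pH 7.0 buffer with CaCl2 and Triton X-100. Percent inhibition was fitted to a 4-parameter Hill curve.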
smiles,measurement,setting,value
CN1CCN(C2=Nc3cc(Cl)ccc3Nc3ccccc32)CC1,outcome,[1],inactive
same,Potency,[2],inactive
OCCN1CCN(CCCN2c3ccccc3Sc3ccc(C(F)(F)F)cc32)CC1,outcome,[1],inactive
same,Potency,[2],inactive
CN1C(C(=O)Nc2ccccn2)=C(O)c2ccccc2S1(=O)=O,outcome,[1],inactive
same,Potency,[2],inactive
COc1ccc(CCN(C)CCCC(C#N)(c2ccc(OC)c(OC)c2)C(C)C)cc1OC (stereo unspecified),outcome,[1],inactive
same,Potency,[2],inactive
O=C(C1CCCCC1)N1CC(=O)N2CCc3ccccc3C2C1 (stereo unspecified),outcome,[1],inactive
same,Potency,[2],inactive
C[C@@H]1CC(=O)NN=C1c1ccc(NN=C(C#N)C#N)cc1,outcome,[1],inactive
CN1CCN2c3ccccc3Cc3ccccc3C2C1 (stereo unspecified),outcome,[1],inactive
same,Potency,[2],inactive
CN(C)CCOC(c1ccccc1)c1ccccc1,outcome,[1],inactive
same,Potency,[2],inactive
CC1(CN2CCC(n3c(=O)[nH]c4ccccc43)CC2)OCc2ccccc2-n2cccc21 (stereo unspecified),outcome,[1],inactive
COc1ccccc1OCC(O)CN1CCN(CC(=O)Nc2c(C)cccc2C)CC1 (stereo unspecified),outcome,[1],inactive
same,Potency,[2],inactive
COc1cc2nc(N3CCN(C(=O)C4COc5ccccc5O4)CC3)nc(N)c2cc1OC (stereo unspecified),outcome,[1],inactive
same,Potency,[2],inactive
CNCCCC12CCC(c3ccccc31)c1ccccc12,outcome,[1],inactive
CN1CCC(=C2c3ccccc3CC(=O)c3sccc32)CC1,outcome,[1],inactive
same,Potency,[2],inactive
CCCNCC(O)COc1ccccc1C(=O)CCc1ccccc1 (stereo unspecified),outcome,[1],inactive
same,Potency,[2],inactive
Nc1c2c(nc3ccccc13)CCCC2,outcome,[1],inactive
same,Potency,[2],inactive
CC[N+](CC)(CC)CCOc1cccc(OCC[N+](CC)(CC)CC)c1OCC[N+](CC)(CC)CC,outcome,[1],inactive
same,Potency,[2],inactive
NC(=O)OCC(COC(N)=O)c1ccccc1,outcome,[1],inactive
same,Potency,[2],inactive
CN(C)c1nc(N(C)C)nc(N(C)C)n1,outcome,[1],inactive
same,Potency,[2],inactive
Clc1ccc2c(c1)C(N1CCNCC1)=Nc1ccccc1O2,outcome,[1],inactive
same,Potency,[2],inactive
NCCCCCC(=O)O,outcome,[1],inactive
same,Potency,[2],inactive
Clc1ccccc1C(c1ccccc1)(c1ccccc1)n1ccnc1,outcome,[1],inactive
COc1ccccc1N1CCN(CC(O)COc2cccc3ccccc23)CC1 (stereo unspecified),outcome,[1],inactive
NS(=O)(=O)c1cc2c(cc1Cl)NCNS2(=O)=O,outcome,[1],inactive
same,Potency,[2],inactive
Cc1cn([C@H]2C=C[C@@H](CO)O2)c(=O)[nH]c1=O,outcome,[1],inactive
same,Potency,[2],inactive
CCOC(=O)c1ncn2c1CN(C)C(=O)c1cc(F)ccc1-2,outcome,[1],inactive
same,Potency,[2],inactive
CN(CCOc1ccc(NS(C)(=O)=O)cc1)CCc1ccc(NS(C)(=O)=O)cc1,outcome,[1],inactive
same,Potency,[2],inactive
COc1ccccc1OCCNCC(O)COc1cccc2[nH]c3ccccc3c12 (stereo unspecified),outcome,[1],inactive
COc1cc2nc(N(C)CCCNC(=O)C3CCCO3)nc(N)c2cc1OC (stereo unspecified),outcome,[1],inactive
same,Potency,[2],inactive
O=c1c(-c2ccc(O)cc2)coc2cc(O)cc(O)c12,outcome,[1],inactive
same,Potency,[2],inactive
CN1CCC(=C2c3ccccc3C=Cc3ccccc32)CC1,outcome,[1],inactive
same,Potency,[2],inactive
CC1(C)O[C@H]2CC(=O)OC[C@]23[C@H]2CC[C@@]4(C)[C@H](c5ccoc5)OC(=O)[C@H]5O[C@]54[C@]2(C)C(=O)C[C@@H]13,outcome,[1],inactive
same,Potency,[2],inactive
NC(CO)C(=O)NNCc1ccc(O)c(O)c1O (stereo unspecified),outcome,[1],inactive
same,Potency,[2],inactive
Cn1c(=O)c2c(ncn2C)n(C)c1=O,outcome,[1],inactive
same,Potency,[2],inactive
COc1ccc2c(c1)c(CC(=O)O)c(C)n2C(=O)c1ccc(Cl)cc1,outcome,[1],inactive
same,Potency,[2],inactive
CN(C)C(=N)N=C(N)N,outcome,[1],inactive
same,Potency,[2],inactive
COc1cc2c(c(OC)c1OC)-c1ccc(OC)c(=O)cc1[C@@H](NC(C)=O)CC2,outcome,[1],inactive
same,Potency,[2],20900 nM (active)
same,Potency,[3],44.7 nM (active)
same,Potency,[4],31.6 nM (active)
same,Potency,[5],39.8 nM (active)
same,Potency,[6],63.1 nM (active)
same,Potency,[7],89.1 nM (active)
same,Potency,[8],56.2 nM (active)
same,Potency,[9],100 nM (active)
same,Potency,[10],inactive
same,Potency,[11],112 nM (active)
same,Potency,[12],inactive
same,Potency,[13],inactive
CC(C)C(=O)Nc1ccc([N+](=O)[O-])c(C(F)(F)F)c1,outcome,[1],inactive
same,Potency,[2],11800 nM (active)
same,Potency,[3],inactive
same,Potency,[4],10400 nM (active)
same,Potency,[7],inactive
same,Potency,[14],inactive
same,Potency,[10],inactive
same,Potency,[13],inactive
CN(C)CCC=C1c2ccccc2C=Cc2ccccc21,outcome,[1],inactive
same,Potency,[2],inactive
O=C(Nc1ccc([N+](=O)[O-])cc1Cl)c1cc(Cl)ccc1O,outcome,[1],inactive
same,Potency,[2],2350 nM (active)
same,Potency,[3],1620 nM (active)
same,Potency,[4],5120 nM (active)
same,Potency,[5],4070 nM (active)
same,Potency,[6],3230 nM (active)
same,Potency,[7],3230 nM (active)
same,Potency,[14],1440 nM (active)
same,Potency,[15],4070 nM (active)
same,Potency,[8],1440 nM (active)
same,Potency,[9],1620 nM (active)
same,Potency,[10],3620 nM (active)
same,Potency,[11],4560 nM (active)
same,Potency,[16],1150 nM (active)
same,Potency,[12],3620 nM (active)
same,Potency,[17],2290 nM (active)
same,Potency,[18],1620 nM (active)
same,Potency,[13],3230 nM (active)
same,Potency,Furin (Homo sapiens),inactive
